Bioassay records deposited in PubChem BioAssay by National Center for Advancing Translational Sciences (NCATS).
In the library only some 5.9% were active in any assay of this set; here they are far more common.
RORg inh = ROR gamma (mouse) transcription inhibition; AID 2551; Potency, µM (doses to about 53.6 µM), for inactives: top-dose activity change, negative = inhibition, actives largely listed as inhibitors; Drosophila S2 Gal4-RORgamma UAS-luciferase reporter, 20 h; P51450; hit rate 5.4% among 310,000; note: potency is the fitted concentration of half-maximal effect; nearly all actives have a fitted effect of over 60% in size
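Stably transfected Drosophila Schneider cells are the test system, with ROR gamma fused to Gal4 and luciferase under UAS control; luminescence is read after 20 hr of 700 uM copper sulfate induction at ambient temperature.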
VP16 counter = Gal4-VP16 reporter inhibition counter-screen; Drosophila S2 Gal4-VP16 UAS-luciferase, luminescence, 20 h; Potency, µM (titrated, usually from 53.6 µM), without a hit: top-dose activity, negative = inhibition, usual class: inhibitors; hit rate 3.5% among 310,000; AID 2546;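 note: Gal4-VP16 expression switched on by copper sulfate through the metallothionein promoter; potency is the fitted concentration of half-maximal effect; nearly all actives have a fitted effect of over 50% in size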
Coupling enz = counter-screen for Giardia aldolase inhibitors: coupling enzyme system. coupling enzyme system counterscreen, AmpLite Red fluorescence. hit rate 0.67% among 290,000. activity change, negative = inhibition, % at 58.2 µM, hits read low; in the data active = activity change below about -30%
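Compounds tested against the coupling enzymes alone at 57.5 uM final; readout was AmpLite Red fluorescence (525/598 nm) after 20 min at RT.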
GALK inhibitor = galactokinase (human) inhibition. Potency, µM (doses to about 57.5 µM), inactives show top-dose activity change, negative = inhibition, actives largely listed as inhibitors. P51570. Purified GALK, Kinase-Glo residual ATP luminescence. hit rate 0.007% among 270,000; note: potency is the fitted concentration of half-maximal effect
Target sequence (P51570 whole entry, looked up): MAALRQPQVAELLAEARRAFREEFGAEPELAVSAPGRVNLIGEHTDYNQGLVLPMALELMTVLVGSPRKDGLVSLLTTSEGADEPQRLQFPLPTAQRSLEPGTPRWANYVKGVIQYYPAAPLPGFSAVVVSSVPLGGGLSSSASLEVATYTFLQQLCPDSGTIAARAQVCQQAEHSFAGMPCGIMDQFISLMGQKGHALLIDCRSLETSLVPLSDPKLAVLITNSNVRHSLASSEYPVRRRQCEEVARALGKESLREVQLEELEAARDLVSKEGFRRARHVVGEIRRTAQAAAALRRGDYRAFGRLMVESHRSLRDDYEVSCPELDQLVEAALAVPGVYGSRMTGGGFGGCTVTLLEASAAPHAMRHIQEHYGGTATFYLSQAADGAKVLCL
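Quantitative HTS: GALK 5 nM, ATP 35 uM, galactose 100 uM, 1 h room temperature, then luciferase-based ATP detection.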
TrxR1 substrate = rat thioredoxin reductase 1 substrate activity. hit rate 0.01% among 390,000. Potency, µM (titrated, usually from 114 µM), for the others: top-dose activity change, negative = substrate turnover. AID 588456. purified TrxR1 substrate turnover, NADPH consumption readout; note: potency is the fitted concentration of half-maximal effect; nearly all actives have a fitted effect of over 50% in size
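Rat TrxR1, dispensed at 90 nM, was prereduced with 400 uM NADPH (final) for 5 min at ~22 deg C, then incubated with compound 15 min before 400 uM selenite. A first-read NADPH fluorescence drop versus no-compound background flagged substrates.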
rTrxR1 inhibitor = inhibitors of rat thioredoxin reductase 1; O89049; recombinant rTrxR1, NADPH fluorescence consumption, selenite substrate; Potency, µM (top dose mostly 114 µM), without a hit: top-dose activity change, negative = inhibition, hits mostly inhibitors; hit rate 1% among 390,000; note: potency is the fitted concentration of half-maximal effect; nearly all actives have a fitted effect of over 65% in size
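Rat TrxR1 (90 nM in the dispensed reagent) was pre-reduced with 400 uM NADPH for 5 min at room temperature, then incubated with compound for 15 min. After 400 uM selenite was added, NADPH fluorescence (Ex 340/Em 450 nm) was followed for 8 min.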
* hit, by the source's call; [ ] = remark or other dose. Unless noted, calls come from the whole dose curve; as a rule, active = well fitted curve in the direction sought with a large enough effect; inconclusive = small, poorly fitted or top-dose-only effect, or another doubt; inactive = no such curve, though single readings can be large; an effect the other way counts as inactive or inconclusive. % is set by controls: 0 for no effect and ±100 for the full control effect.

`COc1ccc(CN2CCCCCC2)cc1` gave RORg inh -11%, VP16 counter -7%, Coupling enz 0, GALK inhibitor 6%, TrxR1 substrate 9%[57.1 µM] and rTrxR1 inhibitor 11%[57.1 µM].
`O=C(NCC1CCOCC1)c1cc(COc2cccc(C(F)(F)F)c2)on1` gave RORg inh inconclusive, VP16 counter -4%, Coupling enz 0, GALK inhibitor 4%, TrxR1 substrate -5% and rTrxR1 inhibitor 0%.
`COc1cccc(NC(=S)NCCC(c2ccccc2)c2ccccc2)c1` gave RORg inh inconclusive, VP16 counter 22µM*, Coupling enz 0, GALK inhibitor -1%, TrxR1 substrate -6%[57.1 µM] and rTrxR1 inhibitor 1%[57.1 µM].
`Cc1nc2c(cc(Oc3ccc(S(=O)(=O)N4CCOCC4)cn3)c3ccsc32)s1` gave RORg inh 12%, VP16 counter -13%, Coupling enz -40*, GALK inhibitor -1%, TrxR1 substrate 0% and rTrxR1 inhibitor -2%.
Screening CCS(=O)(=O)c1oc(-c2ccc(F)cc2)nc1S(=O)(=O)c1ccc(Br)cc1 returned TrxR1 substrate 8% and rTrxR1 inhibitor 0.56µM*.
For O=C(CC1S/C(=N/N=C/c2ccco2)NC1=O)Nc1cccc(Cl)c1Cl (configuration not stated) the results were RORg inh 20µM*, VP16 counter inconclusive, Coupling enz 2, GALK inhibitor 2%, TrxR1 substrate -3%[57.1 µM] and rTrxR1 inhibitor 8%.
Cc1cc(C(=O)Nc2nnc(C(F)(F)F)s2)no1 was read as RORg inh 20%, VP16 counter 14%, Coupling enz -9, GALK inhibitor 2%, TrxR1 substrate 0%[57.1 µM] and rTrxR1 inhibitor -2%[57.1 µM].
CCOc1ccc(CCNC(=O)C2CCCN(S(C)(=O)=O)C2)cc1OCC (configuration not stated) was read as RORg inh 35%, VP16 counter -9%, Coupling enz 0, TrxR1 substrate 3% and rTrxR1 inhibitor 12%.
For CN=c1scc(-c2ccc(F)cc2)n1/N=C/c1ccc(O)c(O)c1 the results were RORg inh 0.11µM*, VP16 counter 0.79µM*, Coupling enz -9, GALK inhibitor 0%, TrxR1 substrate -10% and rTrxR1 inhibitor -10%.
COc1cc(C(=O)NCC(=O)OCc2cc(=O)oc3c(C)c(C)ccc23)cc(OC)c1OC was read as RORg inh 15%, VP16 counter -8%, Coupling enz 6, GALK inhibitor 0%, TrxR1 substrate 7%[57.1 µM] and rTrxR1 inhibitor 13%[57.1 µM].
N#Cc1c(NC(=S)NC(=O)C2CCCC2)sc2c1CCCCC2 was read as RORg inh -37%, VP16 counter -20%, Coupling enz -1, GALK inhibitor 1%, TrxR1 substrate -9% and rTrxR1 inhibitor -22%.
Screening CCOC(=O)c1c(C)[nH]c(C(=O)OCc2ccc([N+](=O)[O-])cc2)c1C returned RORg inh -1%, VP16 counter -10%, GALK inhibitor 1%, TrxR1 substrate -4% and rTrxR1 inhibitor 7%.
Nc1nnnn1CC(=O)N/N=C/c1cc([N+](=O)[O-])ccc1O was read as RORg inh 27%, VP16 counter -1%, Coupling enz -3, GALK inhibitor 7%, TrxR1 substrate -15% and rTrxR1 inhibitor 29%[57.1 µM].
For O=C(CN(Cc1ccccc1)C(=O)CCl)c1cccc(Br)c1 the results were TrxR1 substrate -5% and rTrxR1 inhibitor 14µM*.
Screening COc1ccc(-c2cn3cc(C)ccc3n2)cc1F returned RORg inh 2µM*, VP16 counter 4µM*, Coupling enz -34*, GALK inhibitor 7%, TrxR1 substrate 48%[57.1 µM] and rTrxR1 inhibitor -1%[57.1 µM].
`O=[N+]([O-])c1ccc(S(=O)(=O)CC(CN2CCCCC2)N2CCCCC2)cc1` (configuration not stated) gave RORg inh -10%, VP16 counter 15%, Coupling enz 4, GALK inhibitor -1%, TrxR1 substrate -6% and rTrxR1 inhibitor 2.5µM*.
`CC(C)(C)c1ccc(/C=N/N2C(=O)CSC2=S)cc1` gave RORg inh 10µM*, VP16 counter inconclusive, Coupling enz 0, GALK inhibitor -2%, TrxR1 substrate -2% and rTrxR1 inhibitor -36%.
Screening O=c1c(-c2cc(F)cc(F)c2)nc2cnc(N3CCNCC3)nc2n1Cc1cccs1 returned RORg inh 2.8µM*, VP16 counter inconclusive and Coupling enz 1.
O=C(Nc1ccccc1)Nc1nc(-c2ccc(F)cc2)cs1 was read as RORg inh -6%, VP16 counter 2%, Coupling enz 0, GALK inhibitor 1%, TrxR1 substrate -7% and rTrxR1 inhibitor -4%.
Screening COCCNC(=O)CSc1nc(-c2ccccc2)c(-c2ccccc2)o1 returned RORg inh -6%, VP16 counter -12%, Coupling enz 4, GALK inhibitor 0%, TrxR1 substrate 4% and rTrxR1 inhibitor -11%.
Screening COc1ccc(-n2c(-c3ccc(Cl)cc3Cl)n[nH]c2=S)c(OC)c1 returned RORg inh 4µM*, VP16 counter 6.3µM*, Coupling enz -1, GALK inhibitor 0%, TrxR1 substrate -1% and rTrxR1 inhibitor -21%.
O=C(Oc1c(CN2CCOCC2)cc(Cl)c2cccnc12)c1ccccc1Cl was read as RORg inh 0.71µM*, VP16 counter 3.5µM*, Coupling enz -20, GALK inhibitor 13%, TrxR1 substrate 7%[57.1 µM] and rTrxR1 inhibitor 22%[57.1 µM].
O=S(=O)(c1ccc2c(c1)OCCCO2)N1CCNCC1 was read as RORg inh -6%, VP16 counter 3%, Coupling enz 2, GALK inhibitor 0%, TrxR1 substrate 2%[57.1 µM] and rTrxR1 inhibitor 5%.
For CC(=O)N(/N=C1\Sc2ccccc2C1=O)c1cccc(C)c1 the results were RORg inh 7.1µM*, VP16 counter inconclusive, Coupling enz 1, GALK inhibitor -9%, TrxR1 substrate -4% and rTrxR1 inhibitor 2%.
For CC(C)(C)C(=O)Nc1ccc(/C=C/C(=O)c2ccco2)cc1 the results were RORg inh 10µM*, VP16 counter -10%, Coupling enz 1, GALK inhibitor 2%, TrxR1 substrate 9%[57.1 µM] and rTrxR1 inhibitor -45%.
CN(CC1COc2ccccc2O1)C(=S)NC1CCCCC1 (configuration not stated) was read as RORg inh 13µM*, VP16 counter inconclusive, Coupling enz 1, GALK inhibitor 0%, TrxR1 substrate 6% and rTrxR1 inhibitor 37%.
For N#Cc1c(SCC(=O)Nc2nccs2)nc2c(c1-c1ccco1)CCCC2 the results were RORg inh 10µM*, VP16 counter 2%, Coupling enz 0, GALK inhibitor -3%, TrxR1 substrate 23% and rTrxR1 inhibitor -17%.
Screening O=C(O)CSC1CC(=O)N(c2ccc(Cl)cc2)C1=O (configuration not stated) returned RORg inh -11%, VP16 counter 2%, Coupling enz 3, GALK inhibitor 1%, TrxR1 substrate -10% and rTrxR1 inhibitor -7%.
